The list is a sample of the results.
aSyn 5UTR act = Activators working through SNCA 5'UTR binding (MLPCN) | activity score, % (tested at 7.5 µM), hits read low | alpha-synuclein 5'UTR reporter, activators screen | 300,000 tested, 7.1% active | AID 1814; in the data active = activity score below about -60%
Active calls of the source: *.

For Cc1ccc(/C=C2\OC(=O)c3ccccc32)cc1 the results were aSyn 5UTR act -83*.
COC(=O)c1c(C)[nH]c(/C=N/Nc2ccccc2)c1C was read as aSyn 5UTR act -71*.
`CNC(=O)c1ccc(-c2nc(-c3ccccc3)cs2)cc1` gave aSyn 5UTR act -116*.
Screening Nc1ccccc1NC(=O)NC(=O)c1ccccc1 returned aSyn 5UTR act -169*.
CC1(C)N=C(N)N=C(N)N1c1ccc(Oc2ccc(Cl)cc2)c(Cl)c1 was read as aSyn 5UTR act 85.
`COc1ccc(-c2nnc3c4ccccc4c(C)nn23)cc1` gave aSyn 5UTR act -206*.
Screening Cc1ccc(NC(=O)Cn2nnc3ccccc3c2=O)cc1 returned aSyn 5UTR act -93*.
`c1ccc(Cc2nnc(-c3ccccc3)o2)cc1` gave aSyn 5UTR act -120*.
Screening CCOC(=O)c1c(C)[nH]c2cc(Br)c(O)cc12 returned aSyn 5UTR act -92*.
`Cc1ccc(NC(=O)CCCc2ccccc2)nc1` gave aSyn 5UTR act -100*.
Screening O=C(Cn1c2ccccc2c(=O)c2ccccc21)N/N=C/c1ccc(N2CCCC2)c([N+](=O)[O-])c1 returned aSyn 5UTR act 111.
For COc1ccc2c(c1)C(C)=CC(C)(C)N2S(=O)(=O)c1ccc(NC(C)=O)cc1 the results were aSyn 5UTR act 71.
`CCOc1ccc2[nH]c3c(NCC(C)C)ncnc3c2c1` gave aSyn 5UTR act -99*.
`CC(=O)c1cccc(Nc2nc(-c3cccc([N+](=O)[O-])c3)cs2)c1` gave aSyn 5UTR act -222*.
For O=C(N/N=C/c1ccc(O)c2ncccc12)c1cccc(Br)c1 the results were aSyn 5UTR act 67.
C(=C\c1ccccc1)/C=N/N1CCN(c2ccccn2)CC1 was read as aSyn 5UTR act -153*.
Screening COc1ccccc1OCc1cc(C(=O)N(C)CCC2CCCCO2)no1 (stereo not given) returned aSyn 5UTR act -96*.
For CCN1C(=S)SC(=O)C1=C1C=C(C)N(Cc2ccco2)C(C)=C1 the results were aSyn 5UTR act -132*.
Oc1ccc(/C=N/NC(=S)Nc2cccnc2)cc1O was read as aSyn 5UTR act -141*.
`CC1CCc2cccc3c2N1c1cc(C#N)c(C#N)cc1O3` (stereo not given) gave aSyn 5UTR act 71.
`COC(=O)c1ccc(NN=Nc2ccc(C)cc2)cc1` gave aSyn 5UTR act -173*.
Cc1oc(-c2ccc(Cl)cc2)cc1C(=O)O was read as aSyn 5UTR act -83*.
For Cn1c(COc2ccc(F)cc2)nc2ccccc21 the results were aSyn 5UTR act -121*.
`Cn1cc(Cl)cc(C(=O)Nc2ccccc2)c1=O` gave aSyn 5UTR act -133*.
For COc1ccc(Nc2c([N+](=O)[O-])ccc3c2=NC2(CCCCC2)N=3)cc1 the results were aSyn 5UTR act -64*.
COc1ccccc1N1CCN(C(=O)c2c(-c3ccccc3)noc2C)CC1 was read as aSyn 5UTR act -78*.
Screening COc1cccc(/C=N/NC(=O)c2ccc(-c3ccccc3)cc2)c1O returned aSyn 5UTR act 76.
Screening c1cc(-c2noc(CCC3CCCC3)n2)ccn1 returned aSyn 5UTR act -79*.
COCCN=C1Sc2nc3cc(C)c(C)cc3cc2CN1Cc1cccs1 was read as aSyn 5UTR act -78*.
`CN(C)CCCN(C(=O)c1ccc(S(=O)(=O)N2CCc3ccccc32)cc1)c1nc2ccc(Cl)cc2s1` gave aSyn 5UTR act 58.
Screening Cc1cc(C)cc(NC(=O)Nc2ccc(N3CCCCC3)cc2)c1 returned aSyn 5UTR act -153*.
COc1ccc(NC(=O)c2oc3ccccc3c2NC(=O)C2CCCO2)cc1OC (stereo not given) was read as aSyn 5UTR act -116*.
Screening Cc1cc(C(=O)N/N=C/c2cc(Cl)cc([N+](=O)[O-])c2O)c2ccccc2n1 returned aSyn 5UTR act -63*.
Screening CC1(C)OC(=CC=Nc2ccc(Cl)cc2)OC1(C)C returned aSyn 5UTR act 103.
`Oc1ccc(N=Nc2ccc(Br)cc2)c(O)c1` gave aSyn 5UTR act -226*.
For O=C(CC(=O)c1ccccc1)Nc1cccnc1Cl the results were aSyn 5UTR act -119*.
For Cc1ccc(NC(=O)C2=NNC(=O)CC2)cc1F the results were aSyn 5UTR act -75*.
CCOC(=O)c1csc(NC(=O)c2ccccc2)n1 was read as aSyn 5UTR act -158*.
CC(=O)OC(CC(=O)O)C[N+](C)(C)C (stereo not given) was read as aSyn 5UTR act 68.
For COC(=O)c1ccc(NC(=O)NC2CCCCC2)cc1 the results were aSyn 5UTR act -117*.
`COC(=O)c1sccc1NC(=O)c1csc(C)c1` gave aSyn 5UTR act -80*.
Screening Brc1ccc(CSc2nnc(-c3ccco3)o2)cc1 returned aSyn 5UTR act -78*.
For COc1ccc(/C=N\NC(=O)c2cccc(F)c2)cc1COc1ccccc1 the results were aSyn 5UTR act 88.
Cc1cccc(C(=O)Nc2ccc(C(=O)N3CCCCC3C)cc2)c1 (stereo not given) was read as aSyn 5UTR act -84*.
For Cc1cc(NC(=O)c2ccccc2)ncc1NC(=O)c1cccs1 the results were aSyn 5UTR act -103*.
For CC(C)CC(=O)NC(=S)Nc1sc2c(c1C(N)=O)CCC2 the results were aSyn 5UTR act -100*.
For CN(C)S(=O)(=O)Oc1cccc(C(=O)Nc2ccc([N+](=O)[O-])cc2)c1 the results were aSyn 5UTR act -168*.
Screening Nc1nn2cc(-c3ccccc3)nc2c2ccccc12 returned aSyn 5UTR act -112*.
`O=C(N=Nc1c(O)[nH]c2ccccc12)c1ccco1` gave aSyn 5UTR act -170*.
For CC(=O)c1ccc(NC(=O)Cc2cccs2)cc1 the results were aSyn 5UTR act -84*.
Cc1csc(NC(=O)c2nc3nccc(C)n3n2)n1 was read as aSyn 5UTR act -147*.
For O=C(Nc1cccnc1)c1ccc([N+](=O)[O-])o1 the results were aSyn 5UTR act -202*.
For NC(=O)c1c(NC(=O)c2cnccn2)sc2c1CCCC2 the results were aSyn 5UTR act -217*.
For Cc1ccc(CONC(=O)c2ccccc2)cc1 the results were aSyn 5UTR act -101*.
Cc1ccc(C(=O)Nc2ccc(Cl)cc2C(F)(F)F)c(Cl)c1 was read as aSyn 5UTR act -101*.
`CN(/N=C/c1ccc2c(c1)OCO2)c1ccccc1` gave aSyn 5UTR act -169*.
For Cc1cc(C(=O)COC(=O)Cc2n[nH]c(=O)c3ccccc23)c(C)n1-c1ccc2c(c1)OCCO2 the results were aSyn 5UTR act -100*.
Cc1ccc(C(=O)Nc2ccc(S(=O)(=O)NCc3ccco3)cc2)cc1 was read as aSyn 5UTR act -92*.
For Cc1ccc2nc(CSc3nc(C)ccc3C#N)[nH]c2c1 the results were aSyn 5UTR act 79.
CC(C)(C)c1cc(NCCCn2ccnc2)n2ncc(-c3ccc(Cl)cc3)c2n1 was read as aSyn 5UTR act -109*.
`CCNC(=S)N/N=C(\C)c1cccc([N+](=O)[O-])c1` gave aSyn 5UTR act -62*.
For Brc1ccccc1OCCCCn1cnc2ccccc21 the results were aSyn 5UTR act -138*.
`O=C(Nc1ccncc1)c1ccc2c(c1)OCCO2` gave aSyn 5UTR act -68*.

Source: PubChem
